Reference: PubChem BioAssay (NCI)
Compounds without any hit were thinned out: in the full panel of roughly 79,000, 15% have a hit. Active and inactive are the calls of the source. Rule as the data show it: active = growth inhibition above about 70%; inactive = the rest.

Assay: NCI Yeast Anticancer Drug Screen. Data for the wt1 strain (AID 149);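 also: 0% = growth of vehicle-treated wt1 cultures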
Details: S. cerevisiae wt1 strain (SPY 50644) growth inhibition; at 1.2 µM; stronger effect = higher value
Procedure, shortened: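 Each compound is tested on wt1 yeast and the loss of growth versus vehicle gives the inhibition value.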

SMILES | growth inhibition
C=C[C@H]1CN2CC[C@H]1C[C@@H]2[C@@H](O)c1ccnc2ccccc12 | -1% (inactive)
O=c1c2ccccc2[se]n1-c1cccnc1 | -5% (inactive)
CC12CCC(C1)C(C)(C)C2OC(=O)c1ccccc1N (stereo not drawn) | -1% (inactive)
OC1(c2ccccc2)CC2CCC(C1)N2CCCC(O)(c1ccccc1)c1ccccc1 (stereo not drawn) | 1% (inactive)
CCCCCCCCCC[Se]C#N | -4% (inactive)
CNCC(O)c1ccc(O)c(O)c1.[Pt].c1ccc([PH+](c2ccccc2)c2ccccc2)cc1.c1ccc([PH+](c2ccccc2)c2ccccc2)cc1 | -1% (inactive)
Nc1nc(N)c(-c2ccc(Cl)c(Cl)c2)c(CP(Cl)(Cl)(Cl)Br)n1 | 9% (inactive)
CC1CC(C)CC(C)C(O)/C(C#N)=C/C=C/CC(C2CCCC2C(=O)O)OC(=O)CC(O)C(C)C1 (stereo not drawn) | 97% (active)

Same assay, conditions: S. cerevisiae wt1 strain (SPY 50644) growth inhibition; at 3.7 µM; stronger effect = higher value

SMILES | growth inhibition
C=C[C@H]1CN2CC[C@H]1C[C@@H]2[C@@H](O)c1ccnc2ccccc12 | -2% (inactive)
O=c1c2ccccc2[se]n1-c1cccnc1 | -6% (inactive)
CC12CCC(C1)C(C)(C)C2OC(=O)c1ccccc1N (stereo not drawn) | -1% (inactive)
OC1(c2ccccc2)CC2CCC(C1)N2CCCC(O)(c1ccccc1)c1ccccc1 (stereo not drawn) | 1% (inactive)
CCCCCCCCCC[Se]C#N | 2% (inactive)
CNCC(O)c1ccc(O)c(O)c1.[Pt].c1ccc([PH+](c2ccccc2)c2ccccc2)cc1.c1ccc([PH+](c2ccccc2)c2ccccc2)cc1 | -2% (inactive)
Nc1nc(N)c(-c2ccc(Cl)c(Cl)c2)c(CP(Cl)(Cl)(Cl)Br)n1 | 16% (inactive)
CC1CC(C)CC(C)C(O)/C(C#N)=C/C=C/CC(C2CCCC2C(=O)O)OC(=O)CC(O)C(C)C1 (stereo not drawn) | 99% (active)

Same assay, conditions: S. cerevisiae wt1 strain (SPY 50644) growth inhibition; at 11.0 µM; stronger effect = higher value

SMILES | growth inhibition
C=C[C@H]1CN2CC[C@H]1C[C@@H]2[C@@H](O)c1ccnc2ccccc12 | -4% (inactive)
O=c1c2ccccc2[se]n1-c1cccnc1 | 21% (inactive)
CC12CCC(C1)C(C)(C)C2OC(=O)c1ccccc1N (stereo not drawn) | -4% (inactive)
OC1(c2ccccc2)CC2CCC(C1)N2CCCC(O)(c1ccccc1)c1ccccc1 (stereo not drawn) | 2% (inactive)
CCCCCCCCCC[Se]C#N | -3% (inactive)
CNCC(O)c1ccc(O)c(O)c1.[Pt].c1ccc([PH+](c2ccccc2)c2ccccc2)cc1.c1ccc([PH+](c2ccccc2)c2ccccc2)cc1 | -2% (inactive)
Nc1nc(N)c(-c2ccc(Cl)c(Cl)c2)c(CP(Cl)(Cl)(Cl)Br)n1 | 45% (inactive)
CC1CC(C)CC(C)C(O)/C(C#N)=C/C=C/CC(C2CCCC2C(=O)O)OC(=O)CC(O)C(C)C1 (stereo not drawn) | 99% (active)

Same assay, conditions: S. cerevisiae wt1 strain (SPY 50644) growth inhibition; at 33.0 µM; stronger effect = higher value

SMILES | growth inhibition
C=C[C@H]1CN2CC[C@H]1C[C@@H]2[C@@H](O)c1ccnc2ccccc12 | -2% (inactive)
O=c1c2ccccc2[se]n1-c1cccnc1 | 29% (inactive)
CC12CCC(C1)C(C)(C)C2OC(=O)c1ccccc1N (stereo not drawn) | -13% (inactive)
OC1(c2ccccc2)CC2CCC(C1)N2CCCC(O)(c1ccccc1)c1ccccc1 (stereo not drawn) | 6% (inactive)
CCCCCCCCCC[Se]C#N | 6% (inactive)
CNCC(O)c1ccc(O)c(O)c1.[Pt].c1ccc([PH+](c2ccccc2)c2ccccc2)cc1.c1ccc([PH+](c2ccccc2)c2ccccc2)cc1 | 8% (inactive)
Nc1nc(N)c(-c2ccc(Cl)c(Cl)c2)c(CP(Cl)(Cl)(Cl)Br)n1 | 55% (inactive)
CC1CC(C)CC(C)C(O)/C(C#N)=C/C=C/CC(C2CCCC2C(=O)O)OC(=O)CC(O)C(C)C1 (stereo not drawn) | 99% (active)

Same assay, conditions: S. cerevisiae wt1 strain (SPY 50644) growth inhibition; at 100.0 µM; stronger effect = higher value

SMILES | growth inhibition
C=C[C@H]1CN2CC[C@H]1C[C@@H]2[C@@H](O)c1ccnc2ccccc12 | -2% (inactive)
O=c1c2ccccc2[se]n1-c1cccnc1 | 56% (inactive)
CC12CCC(C1)C(C)(C)C2OC(=O)c1ccccc1N (stereo not drawn) | 14% (inactive)
OC1(c2ccccc2)CC2CCC(C1)N2CCCC(O)(c1ccccc1)c1ccccc1 (stereo not drawn) | 24% (inactive)
CCCCCCCCCC[Se]C#N | 48% (inactive)
CNCC(O)c1ccc(O)c(O)c1.[Pt].c1ccc([PH+](c2ccccc2)c2ccccc2)cc1.c1ccc([PH+](c2ccccc2)c2ccccc2)cc1 | 53% (inactive)
Nc1nc(N)c(-c2ccc(Cl)c(Cl)c2)c(CP(Cl)(Cl)(Cl)Br)n1 | 48% (inactive)
CC1CC(C)CC(C)C(O)/C(C#N)=C/C=C/CC(C2CCCC2C(=O)O)OC(=O)CC(O)C(C)C1 (stereo not drawn) | 98% (active)

Assay: NCI Yeast Anticancer Drug Screen. Data for the rad50EPP+ strain (AID 151);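 also: 0% = growth of vehicle-treated control cultures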
Details: S. cerevisiae rad50 mutant strain, at 1.2 µM, stronger effect = higher value
Procedure, shortened: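 Exposing the rad50EPP+ strain to each compound, growth was compared with vehicle-only cultures to give inhibition.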

SMILES | growth inhibition
C=C[C@H]1CN2CC[C@H]1C[C@@H]2[C@@H](O)c1ccnc2ccccc12 | -1% (inactive)
O=c1c2ccccc2[se]n1-c1cccnc1 | 67% (inactive)
CC12CCC(C1)C(C)(C)C2OC(=O)c1ccccc1N (stereo not drawn) | 6% (inactive)
OC1(c2ccccc2)CC2CCC(C1)N2CCCC(O)(c1ccccc1)c1ccccc1 (stereo not drawn) | -5% (inactive)
COC(=O)C(F)C(Br)C(=O)OC (stereo not drawn) | 28% (inactive)
CNCC(O)c1ccc(O)c(O)c1.[Pt].c1ccc([PH+](c2ccccc2)c2ccccc2)cc1.c1ccc([PH+](c2ccccc2)c2ccccc2)cc1 | 2% (inactive)
Nc1nc(N)c(-c2ccc(Cl)c(Cl)c2)c(CP(Cl)(Cl)(Cl)Br)n1 | -2% (inactive)
CC1CC(C)CC(C)C(O)/C(C#N)=C/C=C/CC(C2CCCC2C(=O)O)OC(=O)CC(O)C(C)C1 (stereo not drawn) | -17% (inactive)
